Screens deposited in PubChem BioAssay by National Center for Advancing Translational Sciences (NCATS).
HSD17B inhib: blocks hydroxysteroid 17-beta dehydrogenase activity; Q99714; recombinant HSD17B10, NADH fluorescence kinetic; Potency, µM (top dose mostly 57.1 µM), hits mostly inhibitors; 7.6% of 75,000 active;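 note: the protocol describes HADH2 (HSD17B10) and not the HSD17B4 of the title; nearly all actives have a fitted effect of over 70% in size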
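20 nM HADH2, pH 9.0 Tris/Tween; cpd preinc 15 min RT; start w/ 1 mM NAD+ + 90 uM b-hydroxybutyryl-CoA; kinetic fluor ex360/em450 q30s x 4 min; delta last-first.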
A350 fluor: compound fluoresces in the Alexa 350 spectral region | Compound autofluorescence, 340/450 nm, Alexa 350 dye-equivalents; stronger effect = higher value | max dye-equivalent concentration, M | 11% of 59,000 active; in the data active = max dye-equivalent concentration above about 10 nM; inconclusive = mostly about 1.1 nM to 9.6 nM
4MU fluor: compound fluoresces in the 4-MU spectral region; 11% of 59,000 active; compound autofluorescence, 340/450 nm, 4-MU equivalents; stronger effect = higher value; max dye-equivalent concentration, M; AID 589; in the data active = max dye-equivalent concentration above about 10 nM; inconclusive = mostly about 1.1 nM to 9.6 nM
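Intrinsic fluorescence at 340/450 nm (ex/em) was read after 15 min at room temperature in pH 8.0, 100 mM Tris. Each compound concentration expressed as 4-MU-equivalent concentration from a six-point 4-MU standard series on each plate.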
HADH2 inhib: blocks human hydroxyacyl-CoA dehydrogenase type II; recombinant HADH2, NADH fluorescence, beta-hydroxybutyryl-CoA; AID 886; Potency, µM (top dose mostly 57.1 µM), hits mostly inhibitors; 3.4% of 73,000 active; note: nearly all actives have a fitted effect of over 60% in size
Target sequence (Q99714 whole entry, looked up, one chain of several): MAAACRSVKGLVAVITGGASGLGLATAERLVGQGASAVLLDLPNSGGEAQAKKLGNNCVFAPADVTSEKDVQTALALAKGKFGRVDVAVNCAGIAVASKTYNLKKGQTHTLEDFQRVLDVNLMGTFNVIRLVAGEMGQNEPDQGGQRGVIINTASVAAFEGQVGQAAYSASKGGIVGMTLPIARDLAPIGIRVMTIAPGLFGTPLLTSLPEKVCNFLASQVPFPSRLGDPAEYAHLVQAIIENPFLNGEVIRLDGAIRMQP
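Buffer 100 mM Tris-HCl pH 9.0/0.01% Tween-20; HADH2 20 nM; NAD+ 1 mM; beta-hydroxybutyryl-CoA 90 uM (all final). 15 min cpd preincubation, RT.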
CRE Fsk mod: alters forskolin-stimulated CRE reporter signaling in CHO cells. CHO CRE-bla reporter (cAMP response element driving beta-lactamase), forskolin EC10, beta-lactamase ratio. 2.5% of 71,000 active. AID 662. Potency, µM (series often up to 38.2 µM), most hits filed as activators; active = well fitted activation curve with a large enough effect in the signal ratio, with a control signal flat, not every such curve was filed as active; inconclusive = small, poorly fitted or top-dose-only effect, or effect the other way, or a change in a side signal; the % refers to the signal ratio
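Using CellSensor CRE-bla CHO cells in Opti-MEM with 0.5% dialyzed FBS, compounds were titrated with EC10 NKH 477 for 3 h at 37 °C. CCF4 ratio (460/530 nm) gave %Activity; AC50 derived.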
AID923: qHTS Assay for Allosteric/Competitive Inhibitors of Caspase-1: Spectroscopic Profiling in AFC Spectral Region; compound fluorescence, AFC spectral region (405/520 nm); Potency, µM (doses to about 57.5 µM), usual class: activators; 1.1% of 75,000 active
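Titrations up to 57 uM read every 20 sec for 3 min (405/520 nm) with 50 nM caspase 1 and 5 uM Ac-WEHD-AFC, pH 7.5 HEPES buffer. Fluorescence-vs-time intercept gave baseline, scaled against on-plate AFC standard.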
Numbers stand for hits; – = inactive; ? = inconclusive; · = not tested or not shown; [ ] = remark or other dose. Hits are enriched below; roughly 14% of the tested compounds scored in any of these assays. Unless noted, calls come from the whole dose curve; as a rule, active = well fitted curve in the direction sought with a large enough effect; inconclusive = small, poorly fitted or top-dose-only effect, or another doubt; inactive = no such curve, though single readings can be large; an effect the other way counts as inactive or inconclusive.

SMILES	HSD17B inhib	A350 fluor	4MU fluor	HADH2 inhib	CRE Fsk mod	AID923
Cc1nn(-c2ccccc2)c(C)c1C(=O)Nc1nnc(-c2ccco2)o1	–	–	–	–	–	–
C=CCOC(=O)C(C(C)=O)C(NC(=O)OC)c1ccco1 (centres undefined)	–[11.4 µM]	·	·	–[11.4 µM]	·	–[11.5 µM]
O=C(CSc1nc2ccccc2o1)c1cc2ccccc2oc1=O	?	1.1e-08M	?	–	–	–
COCCn1nnnc1C(c1cc2cc(C)cc(C)c2[nH]c1=O)N1CCN(c2ccccc2F)CC1 (centres undefined)	–	3.3e-08M	2.5e-08M	–	?	–
CC(c1ccccc1)C1C(C#N)=C(N)SC(N)=C1C#N (centres undefined)	–	–	–	?	–	–
COc1ccc(-n2c(=O)c(-c3cc(F)cc(F)c3)nc3cnc(N(C)C)nc32)cc1	–	?	?	–	?	?
C=CCn1cnc2c(c1=O)c1nc3ccccc3nc1n2/N=C/c1cccc(OC)c1OC	–	3.7e-08M	2.7e-08M	–	?	–
CCC(=O)N(Cc1cc2cccc(C)c2[nH]c1=O)c1ccccc1OC	?	–	–	–	–	–
CC(C)CCOCC(=O)Oc1ccccc1C(=O)O	25µM	–	–	–	–	–
NC(Cc1cc(I)c(Oc2ccc(O)c(I)c2)c(I)c1)C(=O)O (centres undefined)	20µM	·	·	·	·	–
c1ccc(CCn2nnnc2C(c2cccs2)N2CCOCC2)cc1 (centres undefined)	–	–	–	–	–	–
COc1ccccc1NC(=O)CSc1nnc(COc2ccc(Cl)cc2)n1Cc1ccco1	?	–	–	–	–	–
O=C1CC(c2ccc(F)cc2)C2=C(CCCC2=O)N1 (centres undefined)	–	3.33e-08M	3.53e-08M	–	–	–
CC(=O)N1CCC[C@@]2(CCN(C(=O)Nc3cccc(C#N)c3)C2)C1	–	–	–	–	–	–
COc1ccc2c(Cl)cc(NC(=S)Nc3ccccc3)nc2c1	–[11.4 µM]	–	–	–[11.4 µM]	–[7.6 µM]	–[11.5 µM]
N#CC(C(=O)Nc1cccc(Cl)c1)=C1Nc2ccccc2N1	25µM	–	–	–	–	–
COC(=O)c1ccc(C(NC(=O)OCc2ccccc2)/C(I)=C/[C@@H](C)C(=O)NCc2ccc(C)o2)cc1 (some centres undefined)	–	·	·	?	?	–
Cc1ccc(-n2c3c(cc(C(=O)N4CCN(C)CC4)c2=O)C(=O)CC(C)(C)C3)cc1	–	–	–	–	–	–
c1ncc(-c2ccc3c(c2)OCO3)c(NCCc2cnc[nH]2)n1	?	–	–	–	?	–
COc1ccc(C(OC(=O)c2ccco2)C(=O)NCc2ccco2)cc1 (centres undefined)	–	–	–	–	–	–
CC1(C)Cc2nc3oc4c(NCc5ccccc5)ncnc4c3cc2CO1	25.1µM	–	–	?	–	–
N#Cc1ccc2ccn(CC(=O)NCc3ccccc3)c2c1	32µM	–	–	–	–	–
CCOC(=O)c1cnc(-n2nc(C)cc2C)nc1Nc1ccc(N(C)C)cc1	–	–	–	–	0.63µM	–
COc1cc(OC)c2cc(-c3ccncc3)cnc2c1	31.6µM	·	·	31.6µM	5.01µM	–
CS(=O)(=O)c1ccc([C@H](O)[C@H](CF)NC(=O)C(Cl)Cl)cc1	–	–	–	–	–	–
SMILES	HSD17B inhib	A350 fluor	4MU fluor	HADH2 inhib	CRE Fsk mod	AID923
CCCSc1nc2c(cnn2-c2ccccc2)c(=O)[nH]1	–	·	·	–	–	–
CC(C)CO/N=C1/C[C@@H](O)[C@@H](O)[C@@H]2[C@@H]3C(=O)N([C@@H](C)c4ccccc4)C(=O)[C@H]3CC[C@H]12	–[11.4 µM]	·	·	–[11.4 µM]	·	–[11.5 µM]
COc1ccc2[nH]c(=O)c(CN(CCO)S(=O)(=O)c3ccc4c(c3)OCCO4)cc2c1	25µM	2.1e-07M	2.1e-07M	–	–	–
CCN1C(=O)c2cccc3c(NC(=O)c4ccc5c(c4)OCCO5)ccc1c23	–	–	–	–	2.5µM	–
COc1ccc(Oc2ncc3ncc(=O)n(C[C@H]4CCCO4)c3n2)cc1	–	–	–	–	–	–
c1ccc2c(c1)NC1(CCCC1)n1c-2nc2ccccc21	25µM	4.5e-06M	4.2e-06M	?	–	–
C/C(Cl)=C\Cn1c(NCCCn2ccnc2)nc2c1c(=O)n(C)c(=O)n2C	–	1.68e-08M	1.22e-08M	–	?	–
O=C1C2=C(Nc3ccccc3SC2c2ccco2)c2ccccc21 (centres undefined)	–	·	·	25µM	?	–
C=CCSC[C@@H]1Nc2cc(Cl)c(S(N)(=O)=O)cc2S(=O)(=O)N1	–	?	?	–	–	–
Cc1cccc(NC(=O)Cn2cnc3c(cnn3-c3ccc(F)cc3)c2=O)c1C	–	·	·	–	–	–
O=C(/C=C/C(=O)Oc1ccccc1C(=O)O)Oc1ccccc1C(=O)O	25µM	·	·	·	·	–
CN[C@@H]1[C@H](O)[C@H](NC)[C@@H]2O[C@]3(O)C(=O)C[C@@H](C)O[C@H]3O[C@@H]2[C@H]1O	·	–	–	–	–	·
CCc1ccc2[nH]c(=O)c(CN(CCN3CCOCC3)C(=O)Nc3ccccc3F)cc2c1	–	–	–	–	?	–
C=CCOC(=O)C1=C(C)Nc2nnnn2C1c1cccc(OC)c1OC (centres undefined)	–	–	–	–	?	–
COC(=O)[C@@]1(Cc2ccc(F)cc2)[C@H]2c3cc(C(=O)N4CCCC4)n(Cc4c(CO)[nH]cc(C)c4=O)c3C[C@H]2CN1C(=O)c1ccccc1	–	·	·	–	–	–
CCOC(=O)c1[nH]c(C)c(C(=O)c2cc(F)ccc2F)c1C	–	–	–	–	13µM	–
CC(C)C1N=C2c3ccccc3N=C(SCC(=O)NCCc3ccc(S(N)(=O)=O)cc3)N2C1=O (centres undefined)	32µM	3.4e-07M	3.7e-07M	25µM	?	–
CCOC(=O)c1sc(=NC(=O)c2cc(OC)c(OC)c(OC)c2)n(C)c1C	15.8µM	1.79e-08M	1.92e-08M	?	–	–
COc1cc(-c2nnc(SCc3ccccc3Cl)o2)cc(OC)c1OC	–	?	–	–	4µM	–
CCN(Cc1cc2cc(C)ccc2[nH]c1=O)C(=O)c1cccc(OC)c1	25µM	?	?	–	?	–
Cc1cccc(OCC(=O)Nc2ccc(N3CCN(S(C)(=O)=O)CC3)cc2)c1	–	1.4e-08M	1.1e-08M	–	–	–
CCOC(=O)c1cnc(-n2nc(C)cc2C)nc1NC1CCCCC1	–	1.2e-08M	1e-08M	–	–	–
O=S(=O)(c1ccc2oc(-c3ccncc3)nc2c1)c1ccc2oc(-c3ccncc3)nc2c1	–	–	–	–	?	–
